FBW7 act = human FBW7 E3 ligase activation, primary screen | Q969H0 | AlphaScreen FBW7–phospho-cyclin E peptide binding, activator screen | normalized activity (activation), % at 26.1 µM | actives 0.13% (n = 650,000) | AID 1259310; in the data active = normalized activity above about 1.9%;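 note: purified mutant Fbw7 with reduced substrate affinity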
Target sequence (Q969H0 whole entry, looked up): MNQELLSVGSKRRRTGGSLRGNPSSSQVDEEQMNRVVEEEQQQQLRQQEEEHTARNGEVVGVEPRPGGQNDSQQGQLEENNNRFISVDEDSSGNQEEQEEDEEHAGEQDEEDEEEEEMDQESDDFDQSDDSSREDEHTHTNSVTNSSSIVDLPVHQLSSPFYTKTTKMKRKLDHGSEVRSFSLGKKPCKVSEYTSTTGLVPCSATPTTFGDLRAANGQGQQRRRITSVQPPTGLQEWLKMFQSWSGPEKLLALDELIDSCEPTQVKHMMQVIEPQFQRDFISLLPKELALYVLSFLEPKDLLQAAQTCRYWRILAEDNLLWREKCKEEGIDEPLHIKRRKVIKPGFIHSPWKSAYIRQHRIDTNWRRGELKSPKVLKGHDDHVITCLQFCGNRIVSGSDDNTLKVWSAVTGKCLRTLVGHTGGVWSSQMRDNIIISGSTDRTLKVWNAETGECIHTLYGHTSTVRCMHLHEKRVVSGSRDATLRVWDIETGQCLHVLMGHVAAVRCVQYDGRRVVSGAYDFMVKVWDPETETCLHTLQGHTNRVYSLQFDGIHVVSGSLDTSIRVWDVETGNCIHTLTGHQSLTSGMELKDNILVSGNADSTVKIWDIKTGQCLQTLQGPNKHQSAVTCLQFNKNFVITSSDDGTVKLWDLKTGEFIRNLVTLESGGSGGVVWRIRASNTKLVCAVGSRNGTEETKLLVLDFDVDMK
MITF inh = inhibitors of human MITF | O75030 | AlphaScreen MITF homodimerization, bead proximity signal | inhibition, % at 2.6 µM | actives 0.91% (n = 650,000) | AID 1259374; in the data active = inhibition above about 50%;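 note: 0% = vehicle wells with protein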
TEAD-YAP inh = TEAD-YAP interaction inhibition. HEK-TIYL cells, TEAD-Gal4/YAP UAS-luciferase luminescence. inhibition, % at 9.12 µM. actives 1.4% (n = 640,000). AID 1259422; in the data active = inhibition above about 32%;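 note: 0% = median of test compound wells and 100% = reference inhibitor wells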
GPR151 ag = activates the human receptor GPR151 | Q8TDV0 | PathHunter beta-arrestin GPR151 cells, luminescence | activation, % at 11.2 µM | actives 1% (n = 650,000) | AID 1508602; in the data active = activation above about 4.9%;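 note: 0% = median of compound wells and 100% = cells with positive control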
Active calls of the source: *. A selection: hits, their analogues and other compounds. The true share with any hit is near 3.5%.

SMILES	FBW7 act	MITF inh	TEAD-YAP inh	GPR151 ag
CCCOc1ccc(/C(O)=C2\C(=O)C(=O)N(CCCN(C)C)C2c2ccc(OC)c(OC)c2)c(C)c1 (configuration not stated)	0	15	33*	-2
c1cc(-c2ccc3cnc(Nc4ccc(-n5cnc(N6CCOCC6)n5)cc4)nc3c2)cs1	0	22	-6	0
OC1(c2cccnc2)CCN(Cc2cccc(F)c2)CC1	0	7	5	0
CCN1CCCC1CNCc1ccccc1Cl (configuration not stated)	0	2	5	-1
Cc1cc(N2CCCCC2)nc(NCCNS(=O)(=O)Cc2ccccc2)n1	0	4	55*	-1
c1ccc(CN2CCC(N3CCN(Cc4ccccc4)CC3)CC2)cc1	0	24	2	-1
O=C(CSc1nc2ccccc2[nH]1)Nc1ccc(Cl)cc1O	1	12	35*	-2
CC(=O)Cn1cnc2scc(-c3ccc(Cl)cc3)c2c1=O	0	11	4	1
CC(=O)N1CCc2c(sc(NC(=O)CSc3ccccc3)c2C(N)=O)C1	0	13	-5	4
O=S(=O)(c1cccc(Br)c1)N1CCN(CC(O)CCl)CC1 (configuration not stated)	0	17	-9	-1
Cc1ccc(-n2ncc3c(NCCCn4ccnc4)ncnc32)cc1C	0	19	-26	-1
O=c1ccc2cc(S(=O)(=O)NCc3ccco3)ccc2o1	0	-41	-1	1
COCCCNc1ncnc2sc(C)cc12	0	-1	17	2
CCOC(=O)c1sc(N)c(C#N)c1CSc1nnc(-c2ccco2)o1	0	6	-12	0
C=CCNC(=O)c1ccc(-c2cccc(NC(C)=O)c2)nc1NCc1cccnc1	0	-6	-5	0
Cc1ccc(N2C(=O)c3ccccc3C2O)nc1 (configuration not stated)	0	0	78*	-6
O=C(CCc1ccccc1)Nc1ccc(Cc2ccncc2)cc1	0	0	40*	2
O=C(N/N=C/c1cc(Cl)cc(Br)c1O)c1cccnc1	0	64*	79*	2
O=C1CCCN1CCCNc1nc(-c2ccc(N3CCOCC3)nc2)nc2c1ncn2CCN1CCCC1=O	0	-6	2	0
CC(=O)N1CN(Cc2cccnc2)Cc2c1sc1c2CCCC1	0	-5	-4	0
COC(=O)c1ccc2nc(-c3ccc(F)cc3)cn2c1	0	3	42*	-9
CCCCC(=O)Nc1cc(OC)c(OC)cc1C(=O)O	2.2*	-1	5	1
Cc1ccc(Oc2ccc(NC(=O)C3CCCC3)cc2)nn1	0	-2	-7	2
N/C(=N\N=C\c1c(O)ccc2ccccc12)c1ccccn1	-1	11	60*	-2
Nc1c2ccccc2nc2ccccc12	1	21	74*	0
SMILES	FBW7 act	MITF inh	TEAD-YAP inh	GPR151 ag
CCOC(=O)c1[nH]c2ccc(OC)cc2c1NC(=O)CNc1nc(C)c(C)s1	0	3	-7	0
COc1ccc(S(=O)(=O)Nc2cc3c(C(C)=O)c(C)oc3c3ccccc23)cc1	0	-3	69*	3
Cc1ccccc1NS(=O)(=O)c1ccc2ccccc2c1	0	12	3	0
CCOC(=O)c1ccccc1NS(=O)(=O)c1ccc(OCC)cc1	0	-15	48*	-2
CC(C)C(CO)Nc1nccn2c(-c3ccc(C(=O)NC4CC4)cc3)cnc12 (configuration not stated)	0	-12	51*	-1
CN(C)C(=O)Cn1nc(C(=O)N2CCOCC2)cc1-c1cccs1	0	12	4	1
COc1ccc(C2CC(=O)C3=C(C2)NC(C)=C(C(=O)OC2CCCC2)C3c2cccc([N+](=O)[O-])c2)cc1OC (configuration not stated)	0	14	42*	1
COc1ccc(CCNc2nc(-c3cccc(C(C)=O)c3)nc3c2ncn3-c2ccsc2)cc1	0	0	-1	1
Cn1ccnc1C(NC(=O)Cc1ccc(O)cc1)c1ccccc1 (configuration not stated)	0	-1	-10	0
O=C(Nn1c(=S)[nH]c2ccccc2c1=O)c1ccc(Br)cc1	0	8	-4	-1
CC(OC(=O)c1ccc2c(c1)NC(=O)C(C)(C)O2)C(=O)NC1CCCC1 (configuration not stated)	0	14	0	0
O=C1Nc2ccccc2/C1=N\N=C1/SCC(=O)N1c1ccc(O)cc1	0	7	50*	3
COc1ccc(S(=O)(=O)Nc2cccc(-c3ccc4nncn4n3)c2)cc1F	1	15	45*	0
COc1ccc(Cl)cc1NS(=O)(=O)c1coc(C(N)=O)c1	0	1	3	-1
Cc1cc(C)cc(NC(=O)N2CCCC2C(=O)NC(C)(C)C)c1 (configuration not stated)	0	22	14	1
Cc1ccc(CCC(=O)Nc2ncc(Cc3ccccc3)s2)o1	0	-1	56*	0
CCc1ccccc1NC(=O)c1sc2nc3c(cc2c1N)C(=O)CCC3	0	8	54*	-1
CCC(O)CNC1CCN(c2ccc(NC(=O)c3ccc(C)cc3C)cc2)CC1 (configuration not stated)	0	2	-2	-1
COc1cccc(NC(=O)c2cc([N+](=O)[O-])ccc2Cl)c1	0	-23	19	0
COC(=O)[C@@H]1C[C@@H](NC(=O)c2ccc3ccccc3c2O)CN1Cc1cc(F)ccc1F	0	1	42*	0
CC(Cc1ccco1)NC(=O)c1cc2ccccc2oc1=O (configuration not stated)	3.0*	-6	-21	0
O=C(CCCOc1ccc(Cl)cc1Cl)Nc1nc(-c2ccc(Cl)cc2)cs1	0	9	-9	0
CC1CCC(C(C)C)C(OC(=O)Cn2c(-c3ccc(F)cc3)[n+](C)c3ccccc32)C1 (configuration not stated)	0	6	40*	1
Cn1nnc2c(NC3CC3)nc(Cc3ccc(Cl)cc3Cl)nc21	0	1	-5	1
CC(=O)COc1ccc2c(C(F)(F)F)cc(=O)oc2c1	0	-23	4	-1
COc1ccc(CCNc2nc(Nc3cnccn3)nc3c2ncn3C(C)C)cc1	0	2	36*	1

Screening data from PubChem BioAssay.
